Laboratory results reported in PubChem BioAssay AID2283125 (EPA ToxCast).
Records with an inconclusive call do not appear. The source made the active and inactive calls. The calls were made as follows: active = hit-call score of the fitted dose curve at least 0.9, where 1 is the maximum; inconclusive = response in the unintended direction; inactive = score below 0.9.

These compounds were tested against Tyrosine-protein kinase ABL1 (Homo sapiens) (UniProt P00519) (assay: NVS_ENZ_hAbl: NovaScreen (NVS) Enzymatic Assay for human ABL proto-oncogene 1, non-receptor tyrosine kinase).
Chain of Tyrosine-protein kinase ABL1 (Homo sapiens) (P00519 whole entry, looked up): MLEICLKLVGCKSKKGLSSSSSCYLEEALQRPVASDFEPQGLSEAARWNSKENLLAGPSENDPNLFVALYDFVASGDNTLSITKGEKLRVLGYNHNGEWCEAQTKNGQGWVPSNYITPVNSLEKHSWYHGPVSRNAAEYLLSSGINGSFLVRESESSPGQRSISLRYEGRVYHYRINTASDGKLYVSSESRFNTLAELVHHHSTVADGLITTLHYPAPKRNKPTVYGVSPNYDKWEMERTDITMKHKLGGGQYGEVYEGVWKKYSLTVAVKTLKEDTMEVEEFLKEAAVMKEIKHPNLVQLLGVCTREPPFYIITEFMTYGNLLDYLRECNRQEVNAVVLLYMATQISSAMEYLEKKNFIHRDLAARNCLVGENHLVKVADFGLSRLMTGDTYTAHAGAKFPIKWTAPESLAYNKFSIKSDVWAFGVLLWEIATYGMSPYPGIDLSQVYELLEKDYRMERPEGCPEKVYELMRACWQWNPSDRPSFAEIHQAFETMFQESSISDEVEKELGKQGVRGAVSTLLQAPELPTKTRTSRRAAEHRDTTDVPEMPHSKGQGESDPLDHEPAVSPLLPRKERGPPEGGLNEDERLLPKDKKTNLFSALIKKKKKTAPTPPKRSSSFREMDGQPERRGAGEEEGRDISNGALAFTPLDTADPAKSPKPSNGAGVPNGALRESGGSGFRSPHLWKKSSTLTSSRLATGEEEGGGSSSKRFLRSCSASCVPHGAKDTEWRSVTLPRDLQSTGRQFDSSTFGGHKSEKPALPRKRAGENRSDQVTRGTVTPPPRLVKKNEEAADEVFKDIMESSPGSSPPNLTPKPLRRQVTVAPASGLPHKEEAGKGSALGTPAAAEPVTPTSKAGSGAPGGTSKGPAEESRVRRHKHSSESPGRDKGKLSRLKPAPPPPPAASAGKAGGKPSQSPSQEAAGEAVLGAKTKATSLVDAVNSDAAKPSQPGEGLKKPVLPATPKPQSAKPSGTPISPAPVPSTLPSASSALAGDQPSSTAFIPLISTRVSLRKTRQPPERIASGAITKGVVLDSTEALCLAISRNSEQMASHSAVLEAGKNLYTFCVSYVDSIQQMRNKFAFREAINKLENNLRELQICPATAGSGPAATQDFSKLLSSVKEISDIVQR
Experimental: NVS_ENZ_hAbl is a biochemical, single-readout assay that uses extracted gene-proteins in a cell-free assay. Measurements were taken 1 hour after chemical dosing in a 96-well plate.NVS_ENZ_hAbl is one of one assay component(s) measured or calculated from the NVS_ENZ_hAbl assay. It is designed to make measurements of enzyme activity, a form of enzyme reporter, as detected with fluorescence intensity signals by Fluorescence and electrophoretic mobility shift technology.Data from the assay component NVS_ENZ_hAbl was analyzed into 1 assay endpoint. This assay endpoint, NVS_ENZ_hAbl, was analyzed in the positive analysis fitting direction relative to DMSO as the negative control and baseline of activity. Using a type of enzyme reporter, loss-of-signal activity can be used to understand changes in the enzymatic activity as they relate to the gene ABL1. Furthermore, this assay endpoint can be referred to as a primary readout, because this assay has produced multiple assay endpoints where this one serves a enzymatic activity function. To generalize the intended target to other relatable targets, this assay endpoint is annotated to the kinase intended target family, where the subfamily is non-receptor tyrosine kinase.
Binding assays used specific radioligands (tritiated, iodinated) with non-radioactive competitive displacement ligands in agonist or antagonist protocols (as indicated) and various reference compounds and inhibitors to titrate specific binding to receptors and transporters. Most enzyme assays (CYPs, kinases, phosphatases, proteases, HDACs) used recombinant protein and specific substrates (fluorescence mostly, some colorimetric and radioactive) and inhibitors, followed by a biochemical separation of substrate and product. All assays for the biochemical HTS were initially run in duplicate at a single concentration (10 uM for CYP450 assays and 25 uM for all others). Assay-chemical combinations meeting a pre-defined threshold (e.g., 30% inhibition and other criteria defined below) were then run in singleton concentration-response format with maximum concentration of 20 uM for CYPs and 50 uM for all others. Each assay was run with positive and negative controls, and concurrent controls on every plate. The follow-up (secondary) screen tested active chemical-pairs in concentration series, as well as a few additional assays not tested in the primary screen, some selected negative inactives, and several cases re-run in the concentration series for confirmatory purposes.
For O=S(=O)(O)C(F)(F)C(F)(F)C(F)(F)C(F)(F)C(F)(F)C(F)(F)C(F)(F)C(F)(F)F, the outcome was “inactive”.
For CCCC(=NOCC)C1=C(O)CC(CC(C)SCC)CC1=O (stereo not drawn), the outcome was “inactive”.
In the case of CCCCNC(=O)n1c(NC(=O)OC)nc2ccccc21, the outcome is reported as “inactive”.
O=C(O)C(F)(F)C(F)(F)C(F)(F)C(F)(F)C(F)(F)C(F)(F)C(F)(F)F was tested, and the outcome was “inactive”.
For N#Cc1c(Cl)c(Cl)c(Cl)c(C#N)c1Cl, the outcome was “inactive”.
For CCNc1nc(Cl)nc(NCC)n1, the outcome was “inactive”.
In the case of O=C(Nc1ccccc1)Nc1ccnc(Cl)c1, the outcome is reported as “inactive”.
For O=C(Nc1ccccc1)Nc1cnns1, the outcome was “inactive”.
